The record followed here is PubChem BioAssay (NCI).

Several values for one entry are separate records, joined by “and”; a condition that tells them apart may be missing. Identical values can stand only once. About 83,000 compounds went through this panel and 20% of them were active in at least one assay; those are over-represented in the sample as a whole.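 Cells were grown in 96-well plates and exposed to the test compound at a single concentration for 48 hours; results are reported as percent growth, with values below 10 considered active.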 A number with no mark means an inactive call. Activity calls are given as the source filed them.

In this test the test system is MDA-MB-468 breast. In words: NCI-60 one-dose screen, 48 h (100 = growth as untreated, 0 = no growth, -100 = all killed). The conditions noted are these: 10 µM unless noted.
Take `COC(=O)[C@]12CCC(C)(C)C[C@H]1[C@H]1C(=O)C[C@@H]3[C@@]4(C)C[C@@]5(CC(C)(C)[C@@H]4CC[C@@]3(C)[C@]1(C)CC2)OO[C@@](C)(C(F)(F)F)O5`: the growth is 84.5%. Turning to `ClCCN(CCCl)c1nc(Cl)c(C2CC(c3ccc(Cl)cc3)=NN2c2cc(Cl)cc(Cl)c2)s1` (centres undefined), the growth is 112%.

For `COc1ccc(C/C(C)=C(\c2ccc(OCCN3CCOCC3)cc2)c2ccc(OC(=O)Cc3ccccc3)cc2)cc1`, the growth is -33.4% (active). The result for `O=[N+]([O-])c1ccccc1N1CCNCC1` reads 113%; that for `CC1(C)N=C(N)N=C(N)N1c1ccc(OCCCNC(=O)Nc2ccc(S(=O)(=O)F)cc2)c(Cl)c1`, 14.6%; that for `COC(=O)C1OC(Oc2ccc(N(CCCl)CCCl)cc2)C(OC(C)=O)C(OC(C)=O)C1OC(C)=O` (centres undefined), 28.3%.

For the compound `C[C@]12CCc3sc(-c4cccc(F)c4)nc3C1=CC[C@@H]1[C@@H]2CC[C@]2(C)C(=O)CC[C@@H]12`, the growth was 29.2%.

Turning to `COc1ccc(Nc2ccc([N+](=O)[O-])cc2[N+](=O)[O-])cc1CN(CCCl)CCCl`, the growth was 10.1%.

With `CCC1(C(C)C)C(=O)NC(=S)NC1=O`, the growth was 89.9%. As for `NC(=O)Oc1cc(OC(N)=O)cc(N(CCCl)CCCl)c1`, the growth was 29.9%. Regarding `OC1CCCCC1N1CCC(c2ccccc2)CC1` (centres undefined), the growth is 116%. With `Cn1cc(-c2csc(-c3cn(CCCCN4CCOCC4)c4ccc(F)cc34)n2)c2cccnc21`, the growth was 65%.

Turning to `CC(=O)OCc1cc[c]([Hg][Cl])o1`, the growth is 21%.

As to `COc1ccc(CN)cc1OC`, the growth is 114%. In the case of `CC1(C)CC(=O)CC(C)(C)N1N=O` it was 124%; in that of `NC1CC2CCCCC2CC1(O)c1ccccc1` (centres undefined), 98.2%; in that of `COc1cc(C=Nc2cccc(C(=O)O)c2)ccc1N(CCCl)CCCl`, 46.6%. Turning to `COC1CC2C=C(C)/C=C/C=C/C(=O)NC(c3ccccc3)C/C=C/CCC(O)CC(=O)C2=C1O` (centres undefined), the growth was -50.7% (active).

Regarding `CC[C@H](C)[C@H](NC(=O)[C@H]1CCCCN1C)C(=O)N(C)[C@H](C[C@@H](OC(C)=O)c1nc(C(=O)N[C@@H](Cc2ccccc2)C[C@H](C)C(=O)O)cs1)C(C)C`, the growth was -6.41% (active). Take `O=[N+]([O-])c1cc(Cl)c(Cl)c([N+](=O)[O-])c1Cl`: the growth is 9.01% (active).

On to `CC1=C2C(=C[C@@](C)(COC(=O)c3ccc(S(=O)(=O)F)cc3)[C@@H]2O)C(=O)[C@](C)(O)C12CC2`, for which the growth is -78.8% (active).

In the case of `C[C@@]12CCCc3coc(c31)C(=O)c1cc3c(cc12)C(=O)C1=C(NCCS1(=O)=O)C3=O`, the growth was -65.6% (active). Turning to `CCOC(=O)[C@@H](C)C[C@H](Cc1ccccc1)NC(=O)c1csc([C@@H](C[C@H](C(C)C)N(C)C(=O)[C@@H](NC(=O)[C@H]2CCCCN2C)C(C)(C)CC)OC(C)=O)n1`, the growth was 19.5%.

Regarding `Nc1ccc(OCCNS(=O)(=O)c2cccc(S(=O)(=O)F)c2)c(Cl)c1`, the growth was 94.6%. With `CC(C)c1cc([N+](=O)[O-])cc([N+](=O)[O-])c1O`, the growth is 96.7%. On to `C[C@@H]1C[C@H]2C(=O)O[C@@H](C)C(NC(=O)[C@H](Cc3cc(F)cc(F)c3)NC(=O)Nc3ccc(OS(=O)(=O)F)cc3)C(=O)N3CCC[C@H]3C(=O)N3CCO[C@H](C)[C@H]3C(=O)N[C@@H](CO)C(=O)N2C1` (some centres undefined), for which the growth was -7.29% (active).

For `CC1=CC(=Nc2ccc(N(CCCl)CCCl)cc2)C=C(C)C1=O`, the growth is -66.3% (active). On to `C=C1[C@@H](C)C2[C@H](Cc3ccccc3)NC(=O)[C@]23[C@H](OC(C)=O)/C=C/[C@@](C)(O)C(=O)[C@@H](C)C/C=C/[C@H]3[C@@H]1O` (some centres undefined), for which the growth is 45.2%. Regarding `CC(C)COC(C[N+](=O)[O-])C(Cl)(Cl)Cl` (centres undefined), the growth was 112%. As to `CN1C(=O)C23CC4(C56CC78SSC(CO)(C(=O)N7C5Nc5ccccc56)N(C)C8=O)c5ccccc5NC4N2C(=O)C1(CO)SS3` (centres undefined), the growth was -81.7% (active). In the case of `Cc1cc[n+](CCc2ccccc2)cc1`, the growth was 61.2% and 72.9%. In the case of `O=P(O)(Nc1ccccc1)Nc1ccccc1` it was 90.2%. For the compound `CCCCCCCC(=O)OCC/C=C/C1OC1C1OC(=O)/C=C\C=C\c2nc(oc2C)/C=C(/C)CCC2OC2C1OC(=O)NC(C)=O` (centres undefined), the growth was -51.1% (active). For the compound `CN(C)[C@@H]1C(=O)C(C(N)=O)=C(O)[C@@]2(O)C(=O)C3=C(O)c4c(O)ccc(Cl)c4[C@@](C)(O)[C@H]3C[C@@H]12`, the growth was 105% and 101%.
